Test results: PubChem BioAssay AID651671 (Sanford-Burnham Center for Chemical Genomics, 2012)
This is one part of the list. Unmarked numbers belong to inactive results. The source made the active and inactive calls.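 The calls were made as follows: active = activation of at least 7% in one or more replicates; inactive = the rest.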

Test: activation of alpha-dystroglycan glycosylation – single concentration, Pro5-aDG cells, confirmation (AID 651671);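 also: cells exposed to compound for two days before detection; 0% = DMSO-treated Pro5 cells and 100% = DMSO-treated B10-LARGE cells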
Conditions: alpha-DG glycosylation, IIH6 AlphaLISA, stronger effect = higher value, screened at 10 µM (by protocol), scaled to LARGE-overexpressing B10 cells as 100%

| SMILES | activation |
| --- | --- |
| O=c1ccc2cc(S(=O)(=O)N3CCN(c4ccccc4)CC3)ccc2o1 | -0.742% |
| CCOC(=O)C1(CCOC)CCN(Cc2cc3ccccc3s2)CC1 | -0.438% |
| CCOc1ccc(OCC(=O)Nc2c3c(nn2C(C)(C)C)CS(=O)(=O)C3)cc1 | 0.637% |
| CCCn1c(=N)n(CC(=O)c2ccc(Cl)c(Cl)c2)c2ccccc21 | 11% (active) |
| CN(C)CCCNC(=O)/C=C/c1ccc(OCc2c(F)cccc2Cl)cc1 | 8.53% (active) |
| CCOc1ccccc1Nc1nnc(SCC(=O)NCC2CCCO2)s1 (configuration not stated) | 0.625% |
| Cc1cc(C)c2[nH]c(=O)c(CN(Cc3ccccc3)C(=S)NCCCN(C)C)cc2c1 | 1.74% |
| COc1cc(CNCCN(C)C)ccc1OCc1c(F)cccc1Cl | 6.71% (active) |
| Cc1cccc(CN2CCC(CNC(=O)Nc3ccc(F)c(Cl)c3)CC2)c1 | 11% (active) |
| COc1cccc(C(=O)Nc2nnc(S(=O)(=O)N3CCCCC3)s2)c1 | -0.562% |
| COc1ccccc1C1SCCN1C(=O)c1ccc([N+](=O)[O-])cc1 (configuration not stated) | -0.592% |
| CCc1ccccc1S(=O)(=O)Cc1ccc(C(=O)NCCc2ccccc2)o1 | -0.875% |
| CCn1cc(CN2CCC(C(=O)Nc3cccc(-c4cccc(Cl)c4)c3)CC2)c(C)n1 | 9.24% (active) |
| O=C(NC(c1ccc(-c2ccccc2)cc1)c1cnccn1)C1CCN(CCOc2ccc(Cl)cc2Cl)CC1 (configuration not stated) | 3.11% |
| CC(C)c1cc(Cn2c3ccccc3c(=O)n2C(C)Cn2cc(C3CC3)nn2)on1 (configuration not stated) | 0.475% |
| COc1ccc(NC(=O)CSc2nnc(-c3ccccc3F)n2C2CC2)cc1S(N)(=O)=O | -0.758% |
| Cc1ccc(NC(=O)c2ccc(Oc3ncccn3)cc2)cc1 | -0.983% |
| Nc1scc[n+]1Cc1cccc2cccnc12 | -0.533% |
| CC(C)OC(=O)CN1C(=O)C(=O)c2ccccc21 | 8.05% (active) |
| CN1CCN(S(=O)(=O)c2cccc(C(=O)Nc3sccc3C#N)c2)CC1 | 42% (active) |
| OC[C@@H]1CN(Cc2ccc(-c3ccccc3)cc2)C[C@H](n2cnc3c(NC4CCCC4)ncnc32)O1 | 4.21% |
| CN(Cc1ccccc1)CC(O)COc1ccc(CNCc2cc3ccccc3s2)cc1 (configuration not stated) | 0.15% |
| CC(C)C(=O)NCC(c1cccs1)S(=O)(=O)c1ccc(F)cc1 (configuration not stated) | 0.3% |
| Cc1ccc(NC(=O)CN(C)CC(=O)Nc2cccc(F)c2)cc1[N+](=O)[O-] | 1.48% |
| CC(=O)Oc1cccc(N2C(=O)C3CC=C(Cl)CC3C2=O)c1 (configuration not stated) | 0.562% |
| COc1ccccc1N1CCN(C(=O)c2cc(-c3ccc(Br)cc3)on2)CC1 | -0.683% |
| O=C(c1ccc(N2CCCC2=O)cc1)N1CCN(c2ccc(C(F)(F)F)cc2[N+](=O)[O-])CC1 | 1.5% |
